From PubChem BioAssay AID1347426 (Functional Genomics Laboratory (NCATS/FGL), 2020)
In all, about 31,000 sequences went through this assay and about 1,400 (4.5%) were called active.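 How the source made its calls: active means median seed-adjusted z-score above 1 or below -1; inactive means the rest.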 This excerpt belongs to a sample that is enriched for actives.

Assay: Novel Modifiers of Survival Motor Neuron (SMN) Protein: Gene Identification via Genome-wide siRNA Screen;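 further: luminescence tracks full-length SMN protein made from the SMN2 reporter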
Details: HEK293T SMN2-luciferase reporter, siRNA knockdown, 72 h; actives lie on both sides
Method in brief: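 siRNA screen, 10418 genes ×3 siRNAs; 1 pmol/well, lipid reverse transfection into HEK293T SMN2-luc reporter line. 72 h, 37 °C, 5% CO2; ONE-Glo readout. Data: neg-ctrl normalized, log10, MAD; hit = MAD >1.0 or < -1.0.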

| Sequence | median seed-adjusted z-score |
| --- | --- |
| CUACCGUAACAACCGAAAATT against SCN10A | -0.401 (inactive) |
| CCAACUAUCAGUGACCGUATT against CYP17A1 | -1.39 (active) |
| CAACGGCUUCUGUCAUUUATT against SUCLG1 | -0.63 (inactive) |
| GGCUUCAGGUUAUAGUCAATT against OTX2 | -0.00351 (inactive) |
| GGGCUGCACCAAAGCCUAUTT against KLF14 | 0.0241 (inactive) |
| CCAUGUUAGAAGCCCGGAATT against ZNF385D | -0.338 (inactive) |
| GCGUGUUCCCAAUAGUGUATT against OGT | 0.411 (inactive) |
| GUAUAGAUCUCUAUUUCUATT against COPZ1 | -1.02 (active) |
| AGAUUGAAAUCGACUUUGATT against BRD4 | 1.13 (active) |
| CUUUUGACGUGAACGAUGATT against ORM1 | 0.206 (inactive) |
| ACAUGUUUUUAGAAUUGCUTT against TST | 0 (inactive) |
| GAACUGACAAGCUUAGUAATT against SAP18 | 2.14 (active) |
| CCUCCUCACCAAACCCAUUTT against SLC5A1 | -0.812 (inactive) |
| CGAUUCACCAGGAACGACATT against ZBTB7B | -0.242 (inactive) |
| CCUUUACAAAUAACGGAUATT against NHLRC2 | 0.548 (inactive) |
| CGAUGGGUCUGUGCACAAATT against TGM2 | 0.413 (inactive) |
| GCUUUAACGUGUCUGUGCATT against SLC25A5 | -0.0501 (inactive) |
| GGGUUGCUAGAAAAUCGUATT against USP37 | 0.0907 (inactive) |
| CACAGGUAAUCAUACCCUATT against NDUFA9 | -0.325 (inactive) |
| CUCUAGGAGUGACCACGAATT against LYPLAL1 | -0.425 (inactive) |
| CUAAAGGUCUUGUUACAUUTT against ASNS | -1.1 (active) |
| CCGCUAAUGUUCAAGGACATT against UNC5B | -0.0207 (inactive) |

| Sequence | median seed-adjusted z-score |
| --- | --- |
| CCGUCUAUAUGGAGUCUUUTT against ROR1 | -0.0044 (inactive) |
| GUAUCGCAUUUCUACAGCATT against SAMHD1 | -1.33 (active) |
| AAGACAAGCUAAAAAUGAUTT against YWHAE | 1.38 (active) |
| GAAAACCGCAGAUAAAGUATT against NFRKB | 0.787 (inactive) |
| GCCUGUUCGAAAGCGCAAATT against UBR4 | 0.602 (inactive) |
| CCAUUAAUGAAUUAGUCUATT against TXN | -0.195 (inactive) |
| GGCAUGACCUCAUCACAGUTT against RNASE7 | 1.07 (active) |
| AGGUCUUUCCCAACGAGGATT against UBE2S | 0.348 (inactive) |
| GAGAAAGUGUGAACUUACATT against XRCC2 | 0 (inactive) |
| GAAGUGUUUGAAUCUCGUATT against AKAP3 | 0.0138 (inactive) |
| GUAACAACAUCAUCCUAGATT against HSPG2 | 0.478 (inactive) |
| CAACGAUAUUUGGAUAUCUTT against DPP8 | -0.0209 (inactive) |
| GCGAAUCCAGGAUCAAGAATT against TRIP4 | -0.0385 (inactive) |
| GGAUUAAUCCACGAAUUGATT against EGF | 0.00831 (inactive) |
| CCUAAAUGAUCGCAAAGUATT against PABPC1 | -0.126 (inactive) |
| CCAGGUGUAUUCAAUGGAATT against FMO3 | -0.0769 (inactive) |
| GGACUAUAAAUCCAGCUUUTT against TOMM34 | -0.503 (inactive) |
| CUCAAGAACUGUCAAGUAATT against GSK3B | -0.952 (inactive) |
| CCCAAGAACUGCUACGUCATT against SMPD2 | -0.406 (inactive) |
| CCACCAAUGUAGUCUAUCATT against PAPSS2 | -0.201 (inactive) |
| GGUGUCACCCUGUGAAUUUTT against MAP1S | 0.0941 (inactive) |
| CGAGAGCUCCAGAUCAUGATT against GSK3B | -0.952 (inactive) |

| Sequence | median seed-adjusted z-score |
| --- | --- |
| CUACUUUCGAGACUACUUUTT against DGAT2 | 0.195 (inactive) |
| GCCUCUCAGAGAACUACGATT against LRRC33 | -0.194 (inactive) |
| GCAUGAUGGUAUUGAGCUUTT against MS4A6A | 0.174 (inactive) |
| GAUUCAGUGUGGGAGAGUUTT against MCAT | 0 (inactive) |
| GCAGGAGACUCAAAGAUUUTT against DDO | -0.202 (inactive) |
| GGGUGAUCGAGGACCCAAATT against COL8A1 | -0.848 (inactive) |
| GAAGCUGUGAGAUAGAGAATT against LCN8 | 0.112 (inactive) |
| CAAACAAUAUGAGAGUGUUTT against IL7 | 0.253 (inactive) |
| AGAGAAUCCAGGAUCAGAATT against CHIT1 | -0.578 (inactive) |
| CCAUGACAAUCAACGAGGATT against AMY2A | -0.266 (inactive) |
| GAUGAUCAGCUAUGAAAAATT against ZNF780A | 0.298 (inactive) |
| CUACCGGAUUGAGAUGGAATT against MEGF6 | 0 (inactive) |
| GAAGCUACAGAAUCUGGAATT against ARFGAP2 | 0.0672 (inactive) |
| GAAUUGGACAUUUCGGAUATT against NEK10 | -0.0464 (inactive) |
| CCAGAUGGAUGUACACUGUTT against PDE6C | 0.205 (inactive) |
| GCUAUUUCCAGCGAAUAUATT against CNOT1 | 1.2 (active) |
| CCAUCGUACCUGUUACCAATT against KRIT1 | -0.447 (inactive) |
| GUCUACCCAUGGACCCAGATT against HBG1 | -0.716 (inactive) |
| AGCAGGAUAUGAUCCGGAATT against SEC14L4 | -0.714 (inactive) |
| ACCUGUUAAUGGCCUUUGUTT against SLC30A3 | -1.26 (active) |
| GAGUCUUUAUUGGUAAAGATT against GLRX | -0.0561 (inactive) |
| UCUUAGAUGUCAAGCUGAATT against RNF7 | -1.18 (active) |

| Sequence | median seed-adjusted z-score |
| --- | --- |
| AGAGCUAUGCUUUAGGUCUTT against S100A2 | -0.0951 (inactive) |
| GGAUCGUAGUGAAACCGAUTT against DDX17 | 0.231 (inactive) |
| GCAUCAGGUGAACAUCAAATT against TRIM16 | 0.345 (inactive) |
| UGUUCAGCAUAGUUGUUUUTT against SLC12A9 | -0.0853 (inactive) |
| GAAGCAAUCUGGGAAGAGATT against MOCS3 | -0.496 (inactive) |
| GGAGUUCAUCCGUCAAGUUTT against BIRC3 | -0.644 (inactive) |
| GGGUCAUCCGAGAUUCUCATT against DLG5 | 0.467 (inactive) |
| GAAUUAACUUCAUGGUGAATT against PPM1K | 0.154 (inactive) |
| GCGGCUAACAGGAUAUGUATT against ACTN2 | 0.165 (inactive) |
| GUACCUCAAUUUAAUAUCUTT against UGCGL2 | -0.456 (inactive) |
| GGACCUACACUUUUCUCUUTT against FAM53B | -0.00535 (inactive) |
| GAGCGAGUCUACAAGUGUATT against REST | 0.416 (inactive) |
| CAUUAGUACUUCGAUCUAUTT against PHCA | 0.0568 (inactive) |
| GGAGAGGAUUAUUUCCGCATT against SDR9C7 | 0 (inactive) |
| GACCGAGAAGUACCGCUGATT against HBZ | -0.0054 (inactive) |
| GGACCGCAGCAAUGACAUUTT against SH3KBP1 | -0.34 (inactive) |
| GUAUGCUCCCGAUCAAGUATT against APOBEC3A | 0.467 (inactive) |
| GGUAUUACUUUGCAAUCGATT against CACNA2D1 | -0.541 (inactive) |
| GACCCACUCUUGAAAGACATT against ZNF304 | -0.44 (inactive) |
| GCAGAUCCCUUGUUUUCCUTT against APLN | 0.0181 (inactive) |
| GCAGAAGAAAGAACCCGUUTT against DYNC1I1 | -0.716 (inactive) |
| CCACAUGCUUCAAACAUCATT against TOR1A | -0.231 (inactive) |

| Sequence | median seed-adjusted z-score |
| --- | --- |
| GGACGACACGUUCUACCUGTT against ENDOG | -0.336 (inactive) |
| GGAAGAACGUGUAACCGAATT against RDX | 0.123 (inactive) |
| UGUCCACGGUUAAAAUUAUTT against CCL16 | -0.308 (inactive) |
| GCAUCAGCAUAAGUCCAUUTT against SIAH1 | 1.5 (active) |
| GAAUGAGGCAUAUCAAGCATT against TUBD1 | -0.00491 (inactive) |
| CGUGGAAGAUUUUCACAGATT against ZNF174 | 0.035 (inactive) |
| GGAAAAGUAUGAACUGAAATT against TREM1 | 0 (inactive) |
| GAGUUCCUCUUGGAUCUAATT against CASQ2 | 0.4 (inactive) |
| AAAUCGCGACGACUAAAUATT against CCBE1 | 0.964 (inactive) |
| GAGUUUAAGCGCAAGCAUATT against HSPA8 | 0.462 (inactive) |
| ACGACUGCCUGGUCUUAAATT against ADAP2 | -1.1 (active) |
| GUACGAGACCUGUUCCAGATT against UCK2 | -1.51 (active) |
| UCGUCUUUGUCACCCGAAATT against CCL5 | 0.11 (inactive) |
| CCCUGCUCCUCACUCAUUUTT against KRTAP5-5 | -1.07 (active) |
| GGGCUGUUGUAAUAGUGGATT against SFPQ | -1.15 (active) |
| CGAGAAAUUGCACAACCGATT against NACC1 | 1.59 (active) |
| GGGUUAGACGGAUACAAGATT against LILRA2 | -0.103 (inactive) |
| CCACUUCUCCACACCUUGATT against NR4A1 | -0.207 (inactive) |
| GAGCGAGUUUUACCUGAUATT against ABCA10 | -0.104 (inactive) |
| GCCUGUGAAGUGAACCUGATT against TMPRSS6 | 1.29 (active) |
